Laboratory results from PubChem BioAssay (NCATS).
Records with an inconclusive call do not appear. Activity calls are given as the source filed them. Calls follow the shape of the dose curve; as a rule, active = well fitted curve in the direction sought with a large enough effect; inconclusive = small, poorly fitted or top-dose-only effect, or another doubt; inactive = no such curve, though single readings can be large; an effect the other way counts as inactive or inconclusive.

Key:
[1] = target: Rap guanine nucleotide exchange factor 3 (Homo sapiens) (UniProt O95398); assay: Confirmatory qHTS for agonist of cAMP-regulated guanine nucleotide exchange factor 3 (EPAC1) (AID 1645881);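 also: EPAC1 catalysed release of BODIPY-GDP from Rap1B seen as fluorescence loss; 100% = effect of cAMP agonist control; nearly all actives have a fitted effect of over 75% in size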
[2] = target: Rap guanine nucleotide exchange factor 4 (Homo sapiens) (UniProt Q8WZA2); assay: Confirmatory qHTS for agonist of cAMP-regulated guanine nucleotide exchange factor 4 (EPAC2) (AID 1645884);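 also: nucleotide exchange releases bodipy-GDP from Rap1 and this lowers its fluorescence; % is scaled to controls: 0 for no effect and ±100 for the full control effect; nearly all actives have a fitted effect of over 65% in size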
[3] = target: Rap guanine nucleotide exchange factor 4 (Homo sapiens) (UniProt Q8WZA2); assay: Confirmatory qHTS for antagonist of cAMP-regulated guanine nucleotide exchange factor 4 (EPAC2) (AID 1645885); also: nearly all actives have a fitted effect of over 25% in size; as to activity change, negative = inhibition: % is scaled to controls: 0 for no effect and ±100 for the full control effect
[4] = target: Rap guanine nucleotide exchange factor 3 (Homo sapiens) (UniProt O95398); assay: Counterscreen qHTS for antagonist of cAMP-regulated guanine nucleotide exchange factor 3 (EPAC1) (AID 1645888);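 also: fluorescence loss as bound BODIPY-GDP is released from Rap1B; % of control where 0% means no effect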
Summary of the method: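 Rap1B–BODIPY-GDP (250 nM) with 50 uM GDP; compounds pin-transferred to 9.74 nM–152 uM final (activator) or from 7.32 nM upwards (inhibitor). Fluorescence Ex/Em 480/540 nm read at 5 and 30 min, then after adding cAMP or buffer, at room temperature.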

Sequence of Rap guanine nucleotide exchange factor 4 (Homo sapiens) (Q8WZA2 whole entry, looked up): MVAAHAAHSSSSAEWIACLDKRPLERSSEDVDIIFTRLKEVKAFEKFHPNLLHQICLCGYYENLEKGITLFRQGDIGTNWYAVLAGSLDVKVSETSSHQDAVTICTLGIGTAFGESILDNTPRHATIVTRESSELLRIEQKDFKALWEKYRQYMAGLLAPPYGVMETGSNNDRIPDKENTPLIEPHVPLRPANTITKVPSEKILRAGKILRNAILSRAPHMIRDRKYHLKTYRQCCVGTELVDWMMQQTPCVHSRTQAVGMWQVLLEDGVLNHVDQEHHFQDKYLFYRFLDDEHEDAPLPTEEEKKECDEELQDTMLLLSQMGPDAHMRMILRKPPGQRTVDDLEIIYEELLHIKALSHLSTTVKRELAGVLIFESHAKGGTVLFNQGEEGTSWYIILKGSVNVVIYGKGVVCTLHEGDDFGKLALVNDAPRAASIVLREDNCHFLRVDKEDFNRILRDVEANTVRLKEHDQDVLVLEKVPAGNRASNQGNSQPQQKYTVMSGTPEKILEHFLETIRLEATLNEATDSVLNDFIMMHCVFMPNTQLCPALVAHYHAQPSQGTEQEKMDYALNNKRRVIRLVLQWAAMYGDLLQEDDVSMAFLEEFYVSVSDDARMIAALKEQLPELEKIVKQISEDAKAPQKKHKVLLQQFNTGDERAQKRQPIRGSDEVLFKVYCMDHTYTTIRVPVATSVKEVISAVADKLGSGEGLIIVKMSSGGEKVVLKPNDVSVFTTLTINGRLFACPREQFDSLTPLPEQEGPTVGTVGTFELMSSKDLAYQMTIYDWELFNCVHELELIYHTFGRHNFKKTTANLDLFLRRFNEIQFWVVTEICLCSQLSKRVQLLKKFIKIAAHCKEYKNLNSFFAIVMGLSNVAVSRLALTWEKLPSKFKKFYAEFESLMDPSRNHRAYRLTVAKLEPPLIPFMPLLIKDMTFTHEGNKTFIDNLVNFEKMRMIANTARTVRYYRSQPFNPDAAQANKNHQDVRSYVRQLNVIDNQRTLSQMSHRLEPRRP
Sequence of Rap guanine nucleotide exchange factor 3 (Homo sapiens) (O95398 whole entry, looked up): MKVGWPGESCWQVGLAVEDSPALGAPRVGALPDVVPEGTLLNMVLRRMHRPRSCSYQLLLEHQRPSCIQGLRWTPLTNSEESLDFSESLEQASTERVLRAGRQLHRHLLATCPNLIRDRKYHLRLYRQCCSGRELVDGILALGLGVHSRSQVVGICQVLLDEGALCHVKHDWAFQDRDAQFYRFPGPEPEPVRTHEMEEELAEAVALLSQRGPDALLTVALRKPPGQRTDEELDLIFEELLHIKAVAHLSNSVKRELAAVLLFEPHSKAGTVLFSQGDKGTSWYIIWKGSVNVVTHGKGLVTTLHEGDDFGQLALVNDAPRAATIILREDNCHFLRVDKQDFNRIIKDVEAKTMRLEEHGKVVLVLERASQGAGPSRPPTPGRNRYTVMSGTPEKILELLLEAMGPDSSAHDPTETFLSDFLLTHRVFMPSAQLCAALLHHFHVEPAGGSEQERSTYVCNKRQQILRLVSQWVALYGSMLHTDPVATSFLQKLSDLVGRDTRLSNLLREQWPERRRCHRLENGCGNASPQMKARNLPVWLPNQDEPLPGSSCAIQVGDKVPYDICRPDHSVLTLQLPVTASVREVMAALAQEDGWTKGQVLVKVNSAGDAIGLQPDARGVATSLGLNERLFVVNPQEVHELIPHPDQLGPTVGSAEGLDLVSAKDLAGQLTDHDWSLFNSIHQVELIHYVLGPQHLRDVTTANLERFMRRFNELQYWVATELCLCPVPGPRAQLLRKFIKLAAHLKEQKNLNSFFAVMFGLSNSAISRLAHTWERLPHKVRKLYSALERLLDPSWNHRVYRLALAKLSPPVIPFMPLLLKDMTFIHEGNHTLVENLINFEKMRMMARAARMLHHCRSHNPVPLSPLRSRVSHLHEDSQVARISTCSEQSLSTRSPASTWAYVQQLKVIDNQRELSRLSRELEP

Cc1ccc(C(=O)c2cn(Cc3cccc(C)c3)c3nc(C)ccc3c2=O)cc1
inactive: Potency [1] | Potency [2] | Potency [3] | Potency [4]

CC1=C(C(=O)Nc2ccccc2)C(c2ccc(Cl)cc2)n2c(s/c(=C/c3cccc(OCC(=O)O)c3)c2=O)=N1 (centres undefined)
inactive: Potency [1] | activation [2] 3.83% [at 17.1 µM, percent relative to cAMP agonist control] | Potency [3] | activity change, negative = inhibition [4] -3.62% [at 30.8 µM]

COc1cc(/C=C2\SC(=S)N(CCCCC(=O)O)C2=O)ccc1OS(=O)(=O)c1ccc(C)cc1
inactive: Potency [1] | activation [2] -4.35% [at 17.1 µM, percent relative to cAMP agonist control] | Potency [3] | activity change, negative = inhibition [4] -18.6% [at 30.8 µM]

CCN(CC)CC#CC(OC)(c1ccccc1)c1ccccc1
inactive: Potency [1] | Potency [2] | Potency [3] | Potency [4]

COc1ccc(NC(=O)CSc2sc3c(O)cc(=O)[nH]c3c2C#N)c(OC)c1
inactive: Potency [1] | activation [2] 3.92% [at 17.1 µM, percent relative to cAMP agonist control] | Potency [3] | activity change, negative = inhibition [4] -13.9% [at 30.8 µM]

O=C(Nc1c(-c2ccc3c(c2)OCO3)[nH][nH]c1=O)c1ccccc1
inactive: Potency [1] | Potency [2] | Potency [3] | Potency [4]

COc1cc(O)c(C(C)=O)c2c1C=CC(C)(C)O2
inactive: Potency [1] | Potency [2] | Potency [3] | Potency [4]

CC(C)CCn1c(Oc2ccccc2Cl)nc2c1c(=O)n(C)c(=O)n2C
inactive: Potency [1] | Potency [2] | Potency [3] | Potency [4]

O=C(Nc1cccc(F)c1)c1ccc(-c2cccnc2)c2ccoc12
inactive: Potency [1] | Potency [2] | Potency [3] | Potency [4]

CCOc1cc(-c2ccc(OC(=O)c3ccccc3)c(OC)c2)cc(=O)c2c(C)oc(C)c12
inactive: Potency [1] | Potency [2] | outcome [3] inactive [at 12.7 µM] | Potency [4]

CCCN(CC(=O)Nc1ccccc1OC)C(=O)c1cccc(S(=O)(=O)Nc2ccc(OC)cc2)c1
inactive: Potency [1] | Potency [2] | Potency [3] | Potency [4]
